The values below come from PubChem BioAssay.

The source made the active and inactive calls.

Assay [1] concerns Wnt5a (protein binding on small-molecule microarray). The assay can be described thus: small molecules binding Wnt5a protein – biophysical, small-molecule microarray, 635/667 nm fluorescence, primary screen (AID 1142).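 Also: fluorescence read at 667 nm with signal to noise per printed feature.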 Conditions: 635 nm fluorescence, higher = more signal.
Assay [2] can be described thus: ATP-based viability of Huh7 replicon cells – cell-based, CellTiter-Glo luminescence, basal, 48 h, cytotoxicity control for HCV replication inhibitor project, primary screen (AID 1143).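 Also: Huh7 hepatoma cells carrying a hepatitis C replication reporter with no stimulus; test concentration not given here.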 Conditions: higher = more signal, called active from +8 up or from −8 down.
The nature of assay [3]: basal CRE-LacZ reporter activity in PC12 – cell-based, unstimulated, primary screen (AID 1145). The note with it: no forskolin, luminescence, 4.5 h, higher = more signal, called active from +8 up or from −8 down.
The nature of assay [4]: forskolin-driven CRE-LacZ activity in PC12 – cell-based, CRE-LacZ reporter, forskolin-stimulated, primary screen (AID 1146).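 Also: PC12 cells with 6xCRE LacZ reporter stimulated by forskolin 10 µM; beta-galactosidase reporter signal reflecting CREB driven transcription.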 The note with it: luminescence, 4.5 h, higher = more signal, called active from +8 up or from −8 down.
In assay [5] the target is Streptavidin (Streptomyces avidinii) (UniProt P22629). The assay can be described thus: compounds binding control protein streptavidin – biophysical, small-molecule microarray, 635/667 nm fluorescence, artefact control for SMM compound annotation, primary screen (AID 1147).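 Also: signal reflects streptavidin binding to arrayed compounds as a control protein.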 The note with it: higher = more signal.
Chain of Streptavidin (Streptomyces avidinii) (P22629 whole entry, looked up): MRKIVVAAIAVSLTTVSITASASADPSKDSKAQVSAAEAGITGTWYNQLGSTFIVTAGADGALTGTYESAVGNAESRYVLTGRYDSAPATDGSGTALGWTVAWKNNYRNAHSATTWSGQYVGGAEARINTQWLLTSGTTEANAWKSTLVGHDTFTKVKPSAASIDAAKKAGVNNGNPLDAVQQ
Assay [6] is described as follows: probe aInhba binding on compound microarray – biochemical, small-molecule microarray, 635/667 nm fluorescence, primary screen (AID 1148).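 Also: score merges 667nm spot fluorescence with signal-to-noise for antibody binding to printed compounds.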 The note with it: higher = more signal.
The target of assay [7] is Torsin-1A (Homo sapiens) (UniProt O14656). As to the kind of experiment: TOR1A wild-type binding on microarray – cell lysate, small-molecule microarray, lysate, 635/667 nm, primary screen (AID 1149). The note with it: COS7 hTOR1A-WT lysate, 635 nm fluorescence, higher = more signal.
Chain of Torsin-1A (Homo sapiens) (O14656 whole entry, looked up): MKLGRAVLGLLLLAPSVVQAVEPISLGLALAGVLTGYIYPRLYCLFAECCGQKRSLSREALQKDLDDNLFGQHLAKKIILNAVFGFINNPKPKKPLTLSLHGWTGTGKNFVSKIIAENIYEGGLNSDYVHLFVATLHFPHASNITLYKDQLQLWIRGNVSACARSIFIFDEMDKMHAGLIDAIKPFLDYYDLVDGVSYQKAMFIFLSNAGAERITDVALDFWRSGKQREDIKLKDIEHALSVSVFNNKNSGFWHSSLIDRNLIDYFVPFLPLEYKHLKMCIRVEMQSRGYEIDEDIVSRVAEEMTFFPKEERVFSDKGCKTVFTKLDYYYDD
Assay [8] shares this target. The assay can be described thus: torsin A mutant lysate binding on microarrays – cell lysate, small-molecule microarray, COS7 lysate, 635/667 nm fluorescence, primary screen (AID 1150).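 Also: score pools 667 nm emission and signal to noise measuring lysate protein binding.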 Conditions: COS7 hTOR1A mutant lysate, 635 nm fluorescence, higher = more signal.
Assay [9] has as its system Sonic hedgehog protein (Shh). The assay can be described thus: Sonic hedgehog microarray binding compounds – biochemical, small-molecule microarray, 635/667 nm fluorescence, primary screen (AID 1151).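 Also: Shh protein binding to compounds spotted on small-molecule microarray slides; score combines spot fluorescence intensity with signal-to-noise across triplicate slides.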 The note with it: 635 nm fluorescence, higher = more signal.
A short description of assay [10]: optical density shifts of acrAB sulA E. coli – strain DRC41, OD650, 48 h, E. coli filamentation inducer project, primary screen (AID 1152).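 Also: E. coli MC1000 strain DRC41 lacking acrAB efflux pump and sulA.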 The note with it: higher = more signal, called active from +8 up or from −8 down.
Assay [11] can be described thus: probe aLefty1 binding on compound microarray – biochemical, small-molecule microarray, 635/667 nm fluorescence, primary screen (AID 1153).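 Also: score merges spot fluorescence with signal-to-noise ratio from the scanned slide images.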 Conditions: higher = more signal.
Assay [12] can be described thus: plasmodial surface anion channel blockers, osmotic lysis – cell-based, P. falciparum Indochina, OD700, 1 h, primary screen (AID 1154). The note with it: P. falciparum Indochina infected RBC osmotic lysis, higher = more signal, called active from +8 up or from −8 down.
Assay [13] in a line: plasmodial surface anion channel blockers, osmotic lysis – cell-based, P. falciparum Indochina, OD700, 2 h, primary screen (AID 1155).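 Also: lysis reports solute entry through the parasite surface anion channel PSAC.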 The note with it: P. falciparum Indochina infected erythrocytes, higher = more signal, called active from +8 up or from −8 down.
The nature of assay [14]: changes in parasitized red cell lysis, either direction – P. falciparum Indochina, OD700, 3 h, PSAC antagonist project, primary screen (AID 1156). The note with it: P. falciparum-infected erythrocytes, osmotic lysis, higher = more signal, called active from +8 up or from −8 down.
The nature of assay [15]: plasmodial surface anion channel blockers, osmotic lysis – cell-based, P. falciparum Indochina, OD700, 18 h, primary screen (AID 1157). Conditions: P. falciparum Indochina infected erythrocytes, osmotic lysis OD700, 18 h; higher = more signal, called active from +8 up or from −8 down.
A short description of assay [16]: S6 kinase pathway phospho-S6 level changes – cell-based, A549, cytoblot, luminescence, serum-stimulated, primary screen (AID 1158).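 Also: serum-stimulated A549 lung adenocarcinoma cells; signal is phosphorylated S6 detected by cytoblot immunostaining with HRP secondary.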 Conditions: 5 h, higher = more signal.
In assay [17] the target is NADPH oxidase 2 (Homo sapiens) (UniProt P04839). As to the kind of experiment: compounds shifting NOX2 Amplex Red fluorescence – cell-based, HEK293-NOX2, PMA-stimulated, NOX inhibitor project, primary screen (AID 1159). Also: test concentration not given here. Conditions: 45 min, higher = more signal, called active from +8 up or from −8 down.
Chain of NADPH oxidase 2 (Homo sapiens) (P04839 whole entry, looked up): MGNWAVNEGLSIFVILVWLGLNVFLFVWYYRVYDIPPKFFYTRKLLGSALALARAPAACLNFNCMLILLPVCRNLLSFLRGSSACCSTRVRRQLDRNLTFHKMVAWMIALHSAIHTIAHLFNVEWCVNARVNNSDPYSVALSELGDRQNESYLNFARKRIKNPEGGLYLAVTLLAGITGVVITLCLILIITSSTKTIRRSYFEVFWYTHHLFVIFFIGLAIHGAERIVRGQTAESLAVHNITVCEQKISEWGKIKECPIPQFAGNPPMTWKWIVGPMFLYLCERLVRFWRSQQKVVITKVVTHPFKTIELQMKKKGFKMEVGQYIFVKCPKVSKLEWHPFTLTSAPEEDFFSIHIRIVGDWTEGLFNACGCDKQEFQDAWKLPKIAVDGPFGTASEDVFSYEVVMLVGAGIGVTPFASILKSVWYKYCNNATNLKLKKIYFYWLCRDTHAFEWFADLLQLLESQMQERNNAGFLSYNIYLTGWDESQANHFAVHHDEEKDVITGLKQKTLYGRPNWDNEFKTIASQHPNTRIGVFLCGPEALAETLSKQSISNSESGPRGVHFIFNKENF
The target of assay [18] is NADPH oxidase 4 (Homo sapiens) (UniProt Q9NPH5). As to the kind of experiment: compounds shifting NOX4 Amplex Red fluorescence – cell-based, HEK293-NOX4, tetracycline-induced, NOX inhibitor project, primary screen (AID 1160). The note with it: HEK293-NOX4, Amplex Red H2O2 fluorescence, 45 min; higher = more signal, called active from +8 up or from −8 down.
Chain of NADPH oxidase 4 (Homo sapiens) (Q9NPH5 whole entry, looked up): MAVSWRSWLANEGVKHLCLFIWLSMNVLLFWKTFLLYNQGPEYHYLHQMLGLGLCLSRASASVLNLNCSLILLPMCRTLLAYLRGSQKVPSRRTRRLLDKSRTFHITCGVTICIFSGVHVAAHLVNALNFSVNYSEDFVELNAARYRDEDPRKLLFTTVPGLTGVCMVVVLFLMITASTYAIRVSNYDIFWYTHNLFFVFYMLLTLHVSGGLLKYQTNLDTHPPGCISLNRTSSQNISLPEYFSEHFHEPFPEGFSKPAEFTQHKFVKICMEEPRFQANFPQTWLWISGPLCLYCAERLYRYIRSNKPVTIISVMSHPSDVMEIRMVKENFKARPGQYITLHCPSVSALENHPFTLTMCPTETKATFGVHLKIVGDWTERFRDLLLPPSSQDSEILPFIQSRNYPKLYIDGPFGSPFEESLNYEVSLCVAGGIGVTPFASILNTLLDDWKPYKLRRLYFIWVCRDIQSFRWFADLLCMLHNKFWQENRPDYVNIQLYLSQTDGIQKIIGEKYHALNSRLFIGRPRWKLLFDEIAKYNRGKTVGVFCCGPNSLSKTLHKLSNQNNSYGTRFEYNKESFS
Assay [19] addresses NADPH oxidase 5 (Homo sapiens) (UniProt Q96PH1). As to the kind of experiment: compounds shifting NOX5 Amplex Red fluorescence – cell-based, HEK293-NOX5, NOX inhibitor project, primary screen (AID 1161). Conditions: HEK293-NOX5, ionomycin, 45 min, higher = more signal.
Assay [20] can be described thus: compound effects on lung adenocarcinoma cell viability – A549, calcein-AM fluorescence, 48 h, basal, profiling panel (AID 1162). Also: test concentration not given here. Conditions: higher = more signal.

Chain of NADPH oxidase 5 (Homo sapiens) (Q96PH1 whole entry, looked up): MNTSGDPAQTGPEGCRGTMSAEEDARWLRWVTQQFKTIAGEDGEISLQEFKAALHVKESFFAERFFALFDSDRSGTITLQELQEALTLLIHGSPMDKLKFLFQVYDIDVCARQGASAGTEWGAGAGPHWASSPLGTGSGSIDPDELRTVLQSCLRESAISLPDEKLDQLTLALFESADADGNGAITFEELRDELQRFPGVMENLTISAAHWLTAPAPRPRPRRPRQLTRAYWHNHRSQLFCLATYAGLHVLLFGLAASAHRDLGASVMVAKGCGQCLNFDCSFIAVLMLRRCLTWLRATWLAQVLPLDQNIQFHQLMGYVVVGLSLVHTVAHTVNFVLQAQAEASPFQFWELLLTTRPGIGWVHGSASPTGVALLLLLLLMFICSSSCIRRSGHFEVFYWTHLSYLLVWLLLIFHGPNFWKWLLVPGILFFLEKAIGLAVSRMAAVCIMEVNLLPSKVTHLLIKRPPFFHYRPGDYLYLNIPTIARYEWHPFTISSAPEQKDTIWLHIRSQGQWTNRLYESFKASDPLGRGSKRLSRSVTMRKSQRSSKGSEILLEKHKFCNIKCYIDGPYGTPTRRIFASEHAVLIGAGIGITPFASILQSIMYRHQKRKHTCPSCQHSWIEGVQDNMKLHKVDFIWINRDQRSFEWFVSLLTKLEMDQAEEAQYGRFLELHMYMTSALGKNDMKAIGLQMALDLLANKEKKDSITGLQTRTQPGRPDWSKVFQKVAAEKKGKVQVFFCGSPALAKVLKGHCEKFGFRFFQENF

As to `C=C(COC)/C(=C/C[C@H](OC(C)=O)c1cccc(OCCO)c1)c1cc(C(=O)OC)ccc1OC`, the composite z-score was 0.44 in [1]; -0.356 in [5]; -0.018 in [6]; 1.34 in [7]; 1.22 in assay [8]; 1.72 in assay [9]. Also, the composite z-score in [11] is -0.101. The z-score in [2] is -8.11 (active); in assay [3], 11.5 (active); in [4], -0.4 (inactive); in assay [10], 1.59 (inactive); in [12], 10.1 (active); in assay [13] it was 1.78 (inactive). Besides, the z-score in [14] was -2.63 (inactive); in assay [15], -0.0354 (inactive); in assay [16], 1.44; in assay [17], -1.94 (inactive); in [18], 0.00567 (inactive); in assay [19], -3.06. Moreover, the z-score in assay [20] was -0.344.
As to `NCCCCCCNC(=O)[C@@H]1C[C@@H]2C(=O)N[C@@H](Cc3ccccc3)C(=O)N2[C@@H]1c1ccc(O)cc1`, the composite z-score in assay [1] stood at 0.0167; in assay [5] it was 0.91; in [6], 0.229; in assay [7], 0.104; in assay [8], 0.416; in assay [9], 0.507. In assay [11], this molecule displayed a composite z-score of 0.443. The z-score was -0.136 (inactive) in assay [2]; 1.52 (inactive) in assay [3]; -1.12 (inactive) in assay [4]; 0.717 (inactive) in assay [10]; 3.47 (inactive) in assay [12]; 0.374 (inactive) in [13]. Also, the z-score is -6.59 (inactive) in assay [14]; 0.276 (inactive) in assay [15]; -0.118 in [16]; 1.18 (inactive) in [17]; 1.3 (inactive) in assay [18]; 0.846 in [19]. For the same molecule, in assay [20], the z-score was 0.987.
Regarding `CCCNC(=O)[C@@H]1c2ccccc2C(=O)N(Cc2cc(C(F)(F)F)cc(C(F)(F)F)c2)[C@H]1c1ccc(CO)cc1`, the composite z-score in [1] was 0.311; in assay [5], -0.555; in assay [6], -0.157; in assay [7], -0.0027; in assay [8], 0.19; in [9], 1. This molecule gave a composite z-score in [11] of 0.233. Besides, the z-score in assay [2] is -2.67 (inactive); in assay [3], 0.649 (inactive); in assay [4], -1.13 (inactive); in [10], 1.63 (inactive); in [12], 3.17 (inactive); in assay [13] it was 1.07 (inactive). For the same molecule, the z-score is -0.631 (inactive) in assay [14]; 0.77 (inactive) in assay [15]; 0.488 in assay [16]; 0.602 (inactive) in assay [17]; -0.772 (inactive) in assay [18]; 0.69 in assay [19]. In addition, in [20], the z-score is 1.16.
Take `CO[C@H]1O[C@H](CO)[C@@H](OC(=O)CCc2ccccc2)[C@@H]2OC(=O)[C@H](Cc3ccccc3)C/C=C/C[C@@H](Cc3ccccc3)C(=O)O[C@@H]12`: the composite z-score in assay [1] was -0.221; in assay [5] it was -0.804; in assay [6] it was -0.179; in [7], 0.0387; in assay [8], 0.0489; in [9], -0.214. The same molecule came in with a composite z-score in assay [11] of -0.243. The z-score in [2] was -3.09 (inactive); in [3], -0.552 (inactive); in assay [4], -1.18 (inactive); in assay [10] it was 2.35 (inactive); in assay [12], 6.07 (inactive); in [13], 0.389 (inactive). Moreover, the z-score is -1.06 (inactive) in [14]; -1.83 (inactive) in [15]; 0.939 in assay [16]; 1.59 (inactive) in [17]; 1.26 (inactive) in assay [18]; 0.751 in assay [19]. Further, the z-score in [20] was 1.38.
Consider `CC(=O)OC(C/C=C\B1OC(C)(C)C(C)(C)O1)c1ccccc1` (stereo not given), for which the composite z-score in assay [1] is -0.115; in assay [5] it was -0.748; in assay [6], -0.284; in [7], -0.611; in assay [8], 0.301; in assay [9], -0.236. The composite z-score in assay [11] was -0.147. Further, the z-score in assay [2] was -3.4 (inactive); in assay [3], 3.04 (inactive); in assay [4], -2.27 (inactive); in [10], -2.2 (inactive); in assay [12], 0.344 (inactive); in assay [13], -0.832 (inactive). Also, the z-score in [14] is -0.628 (inactive); in [15], -1.04 (inactive); in [16], 3.07; in assay [17], -0.889 (inactive); in [18], 0.478 (inactive); in assay [19], -2.94. Besides, the z-score in assay [20] was 2.43.
Regarding `COC(=O)C1=CC(c2ccc(CO)cc2)=CC(C2CC2)N(C)C=C1C(=O)OC` (stereo not given), the composite z-score in assay [1] was 0.138; in assay [5], 0.226; in assay [6], 0.203; in [7] it was -0.017; in assay [8] it was 1.04; in assay [9] it was -0.154. For the same molecule, the composite z-score in assay [11] came out at 0.223. Besides, the z-score was -3.85 (inactive) in assay [2]; -0.195 (inactive) in [3]; -1.75 (inactive) in assay [4]; 2.75 (inactive) in assay [10]; 7.02 (inactive) in assay [12]; 0.548 (inactive) in assay [13]. Further, the z-score in assay [14] was -2.7 (inactive); in [15], -0.382 (inactive); in assay [16], 3.99; in assay [17] it was -1.7 (inactive); in assay [18], -0.0178 (inactive); in [19], -1.69. In addition, in assay [20], the z-score was 0.981.
As for `O=C(O)[C@H]1C[C@H]2C(=O)NCC(=O)N2[C@H]1c1cccc(OCCO)c1`, the composite z-score in assay [1] turned out to be 0.0144; in [5], 0.42; in assay [6] it was 0.263; in assay [7], 0.836; in [8] it was 0.654; in [9], 0.821. The same molecule gave a composite z-score in [11] of 1.24. For the same molecule, the z-score in assay [2] is -0.812 (inactive); in assay [3], 0.285 (inactive); in [4] it was -0.736 (inactive); in assay [10], 2.08 (inactive); in assay [12], 9.23 (active); in assay [13], 1.29 (inactive). The z-score was -1.73 (inactive) in assay [14]; 0.818 (inactive) in [15]; 0.617 in [16]; 1.81 (inactive) in assay [17]; 1.52 (inactive) in assay [18]; 1.61 in [19]. Moreover, the z-score in assay [20] was -0.24.
On to `C=CCN1C(=O)[C@]2(O[C@H](CCn3cc([C@H](O)c4ccccc4)nn3)[C@@H]([Si](C)(C)c3ccc(OC)cc3)[C@@H]2C)c2cc(N3CCOC3=O)ccc21`, for which the composite z-score in assay [1] is -0.185; in [5], -0.0082; in assay [6], -0.224; in [7] it was 0.772; in [8], 0.76; in assay [9] it was -0.429. The composite z-score in [11] is -0.417. For the same molecule, the z-score in assay [2] is -5.33 (inactive); in assay [3] it was 2.8 (inactive); in assay [4], -2.35 (inactive); in assay [10] it was 1.46 (inactive); in [12] it was 4.38 (inactive); in assay [13], -0.527 (inactive). The z-score in [14] was 1.03 (inactive); in [15], -1.58 (inactive); in [16], 0.348; in assay [17] it was -0.122 (inactive); in assay [18], 1.61 (inactive); in [19], -2.66. The z-score in [20] is 0.0522.
